Compounds with a hit are over-represented: about 18% of the library has one in this group of screens.
TDP1 inh = qHTS Assay for Inhibitors of Tyrosyl-DNA Phosphodiesterase (TDP1) | 350,000 tested, 0.28% active | recombinant TDP1, AlphaScreen DNA substrate cleavage | Potency, µM (top dose mostly 130 µM), without a hit: at the top dose activity change, negative = inhibition, hits mostly inhibitors | AID 485290, 2010; further: potency means the concentration at half of the fitted maximal effect; on the % scale 0 is the no-effect control and ±100 the full control effect; nearly all actives have a fitted effect of over 40% in size
Target sequence (Q9NUW8 whole entry, looked up): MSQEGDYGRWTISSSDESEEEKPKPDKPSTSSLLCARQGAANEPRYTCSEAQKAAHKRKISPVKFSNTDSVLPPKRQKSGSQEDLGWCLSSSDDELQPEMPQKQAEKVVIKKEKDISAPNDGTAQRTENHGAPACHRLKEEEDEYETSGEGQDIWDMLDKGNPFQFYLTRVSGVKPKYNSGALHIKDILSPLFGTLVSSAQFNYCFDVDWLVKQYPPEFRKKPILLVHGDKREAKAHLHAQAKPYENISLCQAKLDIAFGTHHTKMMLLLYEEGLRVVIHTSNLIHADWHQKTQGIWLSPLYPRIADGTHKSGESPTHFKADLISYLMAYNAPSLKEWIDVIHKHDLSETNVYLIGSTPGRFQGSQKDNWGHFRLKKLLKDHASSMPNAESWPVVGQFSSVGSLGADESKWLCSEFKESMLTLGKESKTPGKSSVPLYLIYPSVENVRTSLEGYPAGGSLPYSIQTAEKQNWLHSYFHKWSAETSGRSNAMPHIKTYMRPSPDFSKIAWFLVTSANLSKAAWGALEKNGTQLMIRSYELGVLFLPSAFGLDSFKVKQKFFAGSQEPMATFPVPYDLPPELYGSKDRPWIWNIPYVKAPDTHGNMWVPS
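E. coli-derived human Tdp1, 1 nM final. Cpd preinc 15 min RT; substrate 15 nM final, 5 min RT; AS bead mix 10 ug/ml final, 10 min RT. Signal loss = tyrosine-FITC cleavage. No-enzyme wells = max signal.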
TDP1 cell noCPT = qHTS for Inhibitors of human tyrosyl-DNA phosphodiesterase 1 (TDP1): qHTS in cells in absence of CPT. DT40 Tdp1-/- hTDP1 cells, no CPT, ATP luminescence, 48 h. Potency, µM (doses to about 46.2 µM), without a hit: at the top dose activity change, negative = growth inhibition, most hits filed as inhibitors. 420,000 tested, 15% active. AID 686978, 2013; further: potency means the concentration at half of the fitted maximal effect; on the % scale 0 is the no-effect control and ±100 the full control effect; nearly all actives have a fitted effect of over 55% in size
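Growth of hTDP1-complemented DT40 Tdp1-knockout cells is measured by ATP luminescence after at least 48 hr compound exposure at 37 °C, with DMSO substituting for the 20 nM CPT used in the parallel screen.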
TDP1 cell CPT = qHTS for Inhibitors of human tyrosyl-DNA phosphodiesterase 1 (TDP1): qHTS in cells in presence of CPT; chicken DT40 Tdp1-/-;hTDP1 cells + 20 nM CPT, ATP luminescence, 48 h; Potency, µM (doses to about 46.2 µM), for the others: at the highest dose activity change, negative = growth inhibition, hits mostly inhibitors; 420,000 tested, 12% active; AID 686979, 2013; further: potency means the concentration at half of the fitted maximal effect; on the % scale 0 is the no-effect control and ±100 the full control effect; nearly all actives have a fitted effect of over 55% in size
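Chicken DT40 Tdp1-/- cells complemented with human TDP1, 400 cells/well, exposed to compounds plus 20 nM camptothecin for at least 48 h at 37 C; viability read as ATP content by CellTiter-Glo luminescence.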
HepG2 tox = qHTS for Inhibitors of TGF-b: Cytotox Counterscreen; HepG2 CAGA-GFP viability, ATP luminescence, 18 h; Potency, µM (highest dose often 46.1 µM), for the others: top-dose activity change, negative = cytotoxicity, most hits filed as cytotoxic; 410,000 tested, 0.76% active; AID 588856, 2011; further: potency means the concentration at half of the fitted maximal effect
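CellTiter-Glo luminescence gave cytotoxicity after 18 hours at 37 degrees C. The cells were HepG2 CAGA-GFP in 1% FBS DMEM, stimulated with 500 pg/mL TGF-beta after compound addition. %Activity was normalised to no-cell wells (complete cell-killing) and DMSO (no toxicity), and curves were fitted and classified.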
IL1B secr inh = qHTS for Inhibitors of Inflammasome Signaling: IL-1-beta AlphaLISA Primary Screen. THP-1 LPS/ATP IL-1B secretion, AlphaLISA, 16 h; stronger effect = lower value. activity change, % at 57.5 µM. 360,000 tested, 4.7% active. AID 743279, 2014; in the data active means activity change below about -50%; inconclusive means mostly about -30% to -49%; further: on the % scale 0 is the no-effect control and ±100 the full control effect
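Secreted IL-1B measured by AlphaLISA bead assay after 16 h compound exposure of THP-1 cells; compounds (final up to 57.5 uM) added 1 h before LPS (250 ng/mL) and ATP (1.25 mM) stimulation; lower signal means less secretion.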
TGFb SMAD3 inh = qHTS for Inhibitors of TGF-b; HepG2 CAGA-GFP TGF-b/SMAD3 reporter, GFP fluorescence, 18 h; TGF-beta stimulated, 500 pg/mL final; Potency, µM (doses to about 46.1 µM), for the others: top-dose activity, negative = inhibition, usual class: inhibitors; 410,000 tested, 1.2% active; AID 588855, 2011; further: potency means the concentration at half of the fitted maximal effect; on the % scale 0 is the no-effect control and ±100 the full control effect; nearly all actives have a fitted effect of over 65% in size
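HEPG2 CAGA-GFP cells (1000/well, DMEM with 1% FBS) were pre-incubated 2 h at 37 degrees C, given compound by pin tool, then stimulated with TGF-beta at 500 pg/mL final for 18 h before per-cell GFP fluorescence imaging.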
An asterisk follows results filed as active; ? = inconclusive; / = not tested or not shown; [ ] = another dose, or the depositor's remark. Unless noted, the call rests on the fitted dose curve; in most records, active means well fitted curve in the direction sought with a large enough effect; inconclusive means small, poorly fitted or top-dose-only effect, or another doubt; inactive means no such curve, though single readings can be large; an effect the other way counts as inactive or inconclusive.

SMILES	TDP1 inh	TDP1 cell noCPT	TDP1 cell CPT	HepG2 tox	IL1B secr inh	TGFb SMAD3 inh
Cc1cccc(/C=N\NC(=O)c2ccccc2-n2cccc2)c1	2%	-10%	11%	9%	15	0%
O=C(O)c1ccc2c(c1)C(=O)N([C@@H](C(=O)O)C(c1ccccc1)c1ccccc1)C2=O	9%	/	/	/	/	/
CCS(=O)(=O)N1CCC2(CC1)OCCN2S(=O)(=O)c1ccccc1	/	-19%	-5%	-11%	12	0%
COc1ccccc1CNc1ncnc2ccc(-c3cccc(NS(C)(=O)=O)c3)cc12	/	1.5µM*	1.6µM*	/	/	/
Cc1ccc(CCNC(=O)c2ccc(CS(=O)(=O)c3ccc(Cl)cc3)o2)cc1	0%	-14%	-8%	-5%	/	-6%
O=C(/C(=C/c1ccccc1)c1ccccc1)N1CCCCC1	4%	?	?	-15%	-6	0%
CC1CCCCN1Cc1c(O)ccc2c(=O)c(-c3ccccc3)coc12 (stereo unspecified)	/	10µM*	8.2µM*	-3%	28	-4%
COc1ccc(CCNC(=O)c2ccc(N(C)S(=O)(=O)c3ccc(C)cc3)cc2)cc1	3%	16µM*	?	-3%	-2	5%
COc1cccc(NC(=O)Cn2c(SCC(=O)N3CCOCC3)nc3ccccc32)c1	6%	-9%	-5%	-13%	-14	-29%
CC(=O)c1cn(-c2ccc(Cl)cc2)c(=O)n(Cc2ccc(F)cc2)c1=O	0%	9.2µM*	?	-3%	-5	3%
Nc1ncnc2c1ncn2C1OC(CO)C(O)C1N (stereo unspecified)	4%	?	-24%	5%	12	9%
COc1ccc(-c2cc(NC=O)c3ncc(-c4cccc(C(C)=O)c4)n3c2)cc1	/	18µM*	?	-1%	53	?
CCC(CC)C(=O)N(C)c1c(C)nc2c(OCc3ccc(OC(F)F)cc3)cccn12	/	12µM*	12µM*	0%	-10	-29%
CN(Cc1ccccc1)C(=O)c1ccc2nc([C@@H]3O[C@H](CO)[C@H](O)[C@H](O)[C@H]3O)[nH]c2c1	/	-4%	-8%	-20%	28	-6%
COC(=O)c1ccccc1S(=O)(=O)N1CCC(C(=O)Nc2ccccc2N2CCOCC2)CC1	/	?	?	-17%	-19	-18%
COc1ccc(C2C=C(c3ccc(C)c(C)c3)Nc3ncnn32)c(OC)c1OC (stereo unspecified)	4%	5.2µM*	8.2µM*	-5%	-14	0%
CCO[C@H]1OC(C(=O)N2CCN(C)CC2)=C[C@@H](c2ccc(Br)cc2)[C@@H]1CCCO	1%	-4%	-3%	6%	-5	4%
CC1(c2nnnn2-c2ccc3c(c2)OCCO3)CCC(=O)N1CCc1c[nH]c2ccccc12 (stereo unspecified)	/	?	?	/	11	/
CCOC(=O)CN(C(=O)CSc1nnc2c(n1)[nH]c1ccccc12)c1ccccc1	2%	?	?	8%	13	-16%
O=C(COC(=O)CSc1ccc(F)cc1)NNC(=O)c1ccc([N+](=O)[O-])cc1	2%[0.505 µM]	-12%	-4%	-2%	9	-16%
Cc1ccc(CNC(=O)CCc2c(C)nc3c(c(C)nn3-c3ccc(C)cc3)c2C)cc1	/	12%	-12%	2%	7	-19%
COC(=O)c1cc(=O)nc(NN=Cc2ccco2)s1	/	16%	-20%	26%	0	3%
CCc1nc2ccc(C(=O)N(C)Cc3ccco3)cn2c1N(CC)Cc1cccc(Br)c1	/	13µM*	12µM*	-20%	-12	?
Cc1ccc(C2CCN(C(=S)NC3CCCCC3)C2)cc1 (stereo unspecified)	8%	18µM*	?	-8%	30	?
COC(=O)C(C(=O)OC)C(CC(=O)c1ccc(Br)cc1)c1ccccc1 (stereo unspecified)	/	-22%	-3%	-89%	-2	12%
SMILES	TDP1 inh	TDP1 cell noCPT	TDP1 cell CPT	HepG2 tox	IL1B secr inh	TGFb SMAD3 inh
COc1ccc(C(=O)NCC(c2cccnc2)N2CCN(c3ccc(F)cc3)CC2)cc1 (stereo unspecified)	10%	10µM*	15µM*	-10%	/	-24%
Cc1ccc(-n2nc(C)c3c(C)c(CCC(=O)NCc4ccco4)c(C)nc32)cc1	4%	?	23µM*	-40%	-22	-17%
c1ccc(CN(Cc2ccccc2)Cc2nnc(-c3cc4ccccc4[nH]3)o2)cc1	0%	/	/	/	/	/
COc1cc2c(cc1OC)CN(C(=O)CN1C(=O)c3ccc([N+](=O)[O-])cc3C1=O)CC2	-14%	-1%	-13%	1%	15	5%
CCCNC(=O)OC[C@@H]1O[C@H](CCO/N=C\[C@@H](C)[C@H](OCc2ccccc2)C(C)C)C=C[C@@H]1Oc1ccc(OC)cc1	8%[21 µM]	/	/	/	/	/
CC(NC(=O)c1cccc(S(=O)(=O)N2CCc3ccccc32)c1)c1ccco1 (stereo unspecified)	1%	18µM*	?	-20%	-6	-18%
CN(C(=O)Cn1cc(S(=O)(=O)Cc2ccccc2Cl)c2ccccc21)c1ccccc1	4%	21µM*	21µM*	-7%	/	-19%
CC1=C(C(=O)N2CCCCCC2)CC(CC(=O)NCCCN(C)C)C(=O)N1Cc1ccc(C(C)(C)C)cc1 (stereo unspecified)	/	?	8.3µM*	/	/	/
Cc1ccc(-c2nc3c4cnn(-c5cc(Cl)ccc5Cl)c4ncn3n2)cc1	5%	-10%	-18%	-15%	/	/
CCOC(=O)c1c(NC(=O)C2C3C=CC(C3)C2C(=O)O)sc2c1CC(C)(C)OC2 (stereo unspecified)	-13%	-6%	8%	-2%	21	3%
Cn1c(=O)c2c(nc(CN3CCc4ccccc4C3)n2Cc2ccccc2)n(C)c1=O	7%	15µM*	23µM*	-17%	-17	?
CCOC(=O)c1ccc(N2C(=O)c3n[nH]c(-c4cccs4)c3C2c2cccc(OC)c2)cc1 (stereo unspecified)	5%	10µM*	26µM*	-51%	/	1.8µM*
COc1ccc(CNC(=O)c2nc(SCc3ccc(C)cc3)ncc2Cl)cc1	2%	?	-10%	-37%	/	?
